# Results filed as inconclusive are left out. Active and inactive are the calls of the source. Unless noted, cut-off not given; nearly all actives show AC50 up to about 30 µM.
# Assays:
# [1] = growth inhibition of DIPG glioma cells, dose response, cell-based, JHH-DIPG-1, MIPE4.0, CellTiter-Glo, qHTS (AID 1347062; cut-off not given, nearly all actives have AC50 up to about 27 µM;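 on AC50: cells exposed to compound for two days before readout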); conditions: JHH-DIPG-1 viability, CellTiter-Glo ATP luminescence
# [2] = growth inhibition of DIPG glioma cells, dose response, cell-based, SU-DIPG-IV, MIPE4.0, CellTiter-Glo, qHTS (AID 1347063); conditions: SU-DIPG-IV viability, CellTiter-Glo ATP luminescence;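 further: compound exposure lasted 48 hours before the viability readout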
# [3] = viability loss in pontine glioma line – cell-based, SU-DIPG-XXV, MIPE5.0, CellTiter-Glo, qHTS, dose response (AID 1347065; cut-off not given, nearly all actives have AC50 up to about 26 µM;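 further: cells exposed to compound for 48 hours before ATP readout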); conditions: CellTiter-Glo ATP luminescence
# [4] = JHH-DIPG-1 glioma cell viability, MIPE5.0 library, CellTiter-Glo luminescence, qHTS (AID 1347067; cut-off not given, nearly all actives have AC50 up to about 26 µM;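 further: cells exposed to compound for 48 hours before readout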); conditions: JHH-DIPG-1 glioma viability, CellTiter-Glo ATP luminescence
# [5] = SU-DIPG-XXV glioma cell viability, MIPE5.0 library, qHTS (AID 1347068; cut-off not given, nearly all actives have IC50 up to about 30 µM;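 on IC50: cells exposed to compound for 48 hours before viability readout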)
# [6] = growth inhibition of DIPG glioma cells, dose response, cell-based, SU-DIPG-XIII, MIPE5.0, CellTiter-Glo, qHTS (AID 1347064; cut-off not given, nearly all actives have AC50 up to about 23 µM;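 on AC50: cells exposed to compound for 48 hours before the viability read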); conditions: SU-DIPG-XIII viability, CellTiter-Glo ATP luminescence
# [7] = SU-DIPG-VI glioma cell viability, MIPE4.0 library, CellTiter-Glo luminescence, qHTS (AID 1347066); conditions: CellTiter-Glo ATP luminescence;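 further: cells exposed to compound for 48 hours before readout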
# [8] = growth inhibition of DIPG glioma cells, dose response, cell-based, SU-DIPG-XIII, MIPE4.0, CellTiter-Glo, qHTS (AID 1347061; cut-off not given, nearly all actives have AC50 up to about 37 µM;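 further: cells exposed to compound for 48 hours before readout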); conditions: SU-DIPG-XIII viability, CellTiter-Glo ATP luminescence
# [9] = sensitizers of A549 cells to miR-34 induction, primary screen, imaging, A549 dox-inducible miR-34, nuclei and caspase counts (AID 1347080;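 active means compounds whose cell count with miR-34 switched on is under 0.7 times the count with it off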); conditions: A549 miR-34 inducible, Hoechst nuclei count, 48 h
# [10] = survival rescue of mitochondrial mutant cells in low glucose, primary screen, MELAS cybrids, Rieske KO mouse fibroblasts, CellTiter-Glo (AID 1508586;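 active means mean z-score across replicates of 1.96 or higher in either the MELAS or the Rieske mutant cell line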;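 further: z relative to plate mean and SD of compound and empty wells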)
# [11] = LFS_MB_P medulloblastoma growth inhibition, cell-based, chromothripsis tumors, cisplatin or BGB combos (AID 1671449; in the data active means inhibition above about 80%;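 further: cells exposed for 96 hours; 0% = vehicle DMSO and 100% = killing by high DMSO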); conditions: LFS_MB_P medulloblastoma cells
# [12] = HDN33 neuroblastoma growth inhibition, cell-based, chromothripsis tumors, cisplatin or BGB combos (AID 1671450; in the data active means inhibition above about 80%;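 further: cells exposed to compound for four days; 0% = vehicle DMSO and 100% = cell killing by high DMSO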); conditions: HDN33 neuroblastoma cells, stronger effect = higher value
# [13] = ICB984 medulloblastoma cell growth inhibition, synergistic combos for chromothripsis tumors, cisplatin or BGB combos (AID 1671451; call rule not given here;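 further: cells exposed for 96 hours before readout; 0% = vehicle DMSO and 100% = killing by high DMSO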); conditions: ICB984 medulloblastoma cells, drug combinations, stronger effect = higher value
# [14] = HTB85 osteosarcoma cell growth inhibition, synergistic combos for chromothripsis tumors, BGB or cisplatin IC20 combos (AID 1671453; in the data active means inhibition above about 80%;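 further: cells exposed for 96 hours before readout; 0% = vehicle DMSO and 100% = high DMSO killing control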); conditions: HTB85 osteosarcoma cells, drug combinations, stronger effect = higher value
# [15] = MDA-MB-436 breast carcinoma cell growth inhibition, synergistic combos for chromothripsis tumors, BGB or cisplatin combos (AID 1671458; call rule not given here;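 further: cells exposed for 96 hours; 0% = vehicle DMSO and 100% = killing by high DMSO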); conditions: MDA-MB-436 breast carcinoma growth inhibition, drug combinations, stronger effect = higher value
# [16] = growth inhibition of BT084 medulloblastoma cells, cell-based, ICGC_MB145, cisplatin and BGB IC40 combos (AID 1671461; in the data active means inhibition above about 80%;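 further: cells exposed to drugs for 96 hours; 0% = vehicle DMSO and 100% = high DMSO full killing control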); conditions: drug combinations, stronger effect = higher value
# [17] = growth inhibition of RCMB18 medulloblastoma cells, cell-based, cisplatin and BGB IC40 combos (AID 1671462; in the data active means inhibition above about 80%;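 further: cells exposed to compound for four days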); conditions: stronger effect = higher value
# [18] = growth inhibition of CRL1545 osteosarcoma cells, cell-based, cisplatin and BGB IC20 combos (AID 1671464; in the data active means inhibition above about 80%;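 further: cells exposed to compound for 96 hours before readout; 0% = vehicle DMSO and 100% = high DMSO killing control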); conditions: stronger effect = higher value
# [19] = stronger effect = lower value, cell number ratio, induced over uninduced
# [20] = measured here: relative caspase fold change +Dox/-Dox
# [21] = measured here: total cells with miR-34 induction, stronger effect = lower value
# [22] = measured here: total cells without miR-34 induction
# [23] = measured here: with BGB IC20 combination, at 0.5 µM
# [24] = measured here: with cisplatin IC20 combination, at 0.5 µM
smiles,measurement,setting,value
COc1cc(C(=O)NC2CCN(C)CC2)ccc1Nc1ncc2c(n1)N(C1CCCC1)CCC(=O)N2C(C)C,AC50,[1],16.6 µM (active)
same,AC50,[2],7.43 µM (active)
same,AC50,[3],23.5 µM (active)
same,AC50,[4],23.5 µM (active)
same,outcome,[5],inactive
Cc1cccc(-c2nn(C(=S)Nc3ccccc3)cc2-c2ccnc3ccccc23)n1,outcome,[1],inactive
same,outcome,[2],inactive
same,outcome,[6],inactive
same,outcome,[3],inactive
same,outcome,[7],inactive
same,outcome,[4],inactive
same,outcome,[5],inactive
C[C@@H]1C/C=C/C=C/C=C/C=C/[C@@H](O[C@@H]2O[C@H](C)[C@@H](O)[C@H](N)[C@@H]2O)C[C@@H]2O[C@](O)(C[C@@H](O)C[C@@H]3O[C@H]3/C=C/C(=O)O1)C[C@H](O)[C@H]2C(=O)O,outcome,[1],inactive
CNC(=O)[C@H](Cc1ccccc1)NC(=O)[C@H](CC(C)C)[C@H](CSc1cccs1)C(=O)NO,outcome,[8],inactive
same,outcome,[7],inactive
same,outcome,[4],inactive
same,outcome,[5],inactive
Cc1cn2cc(C(=O)N(C)CCO)cc(N[C@@H]3CCOc4cccc(C)c43)c2n1,outcome,[1],inactive
same,outcome,[2],inactive
same,outcome,[6],inactive
same,outcome,[7],inactive
same,outcome,[4],inactive
same,outcome,[5],inactive
CNC1CCC(N(Cc2cccc(-c3ccncc3)c2)C(=O)c2sc3ccccc3c2Cl)CC1 (stereo unspecified),AC50,[1],14.8 µM (active)
same,AC50,[2],16.6 µM (active)
same,AC50,[3],11.8 µM (active)
same,AC50,[7],18.7 µM (active)
same,AC50,[4],20.9 µM (active)
same,IC50,[5],9.34 µM (active)
NC(CO)(CO)CCc1ccc(Sc2cccc(OCc3ccccc3)c2)cc1Cl,AC50,[1],11.8 µM (active)
same,AC50,[2],11.8 µM (active)
same,AC50,[6],8.33 µM (active)
same,AC50,[3],9.34 µM (active)
same,AC50,[7],18.7 µM (active)
same,AC50,[4],9.34 µM (active)
COc1ccc(C[C@@H](C)[C@@H](C)Cc2ccc(OC)c(OC)c2)cc1OC,AC50,[1],1.18 µM (active)
Cc1noc(-c2ccc(CSCCC(=O)O)cc2)c1NC(=O)OC(C)c1ccccc1Cl (stereo unspecified),outcome,[1],inactive
same,outcome,[2],inactive
same,outcome,[6],inactive
same,outcome,[3],inactive
same,outcome,[7],inactive
same,outcome,[4],inactive
same,outcome,[5],inactive
same,fold change,[9]; [19],0.888 (inactive)
same,fold change,[9]; [20],1.07
same,cell count,[9]; [21],6620
same,cell count,[9]; [22],7460
same,z-score,"[10]; MELAS cybrid survival, CellTiter-Glo 48 h, stronger effect = higher value",-0.439 (inactive)
same,z-score,"[10]; Rieske KO mouse fibroblast survival, CellTiter-Glo 72 h",0.718
COC(=O)C1=CO[C@@H](O)[C@@H]2C(CO)=CC[C@H]12,outcome,[8],inactive
same,fold change,[9]; [19],1 (inactive)
same,fold change,[9]; [20],0.878
same,cell count,[9]; [21],10100
same,cell count,[9]; [22],10100
CCOC(=O)N1CCN(/[N+]([O-])=N/Oc2cc(O/N=[N+](\[O-])N3CCN(C(=O)OCC)CC3)c([N+](=O)[O-])cc2[N+](=O)[O-])CC1,AC50,[1],9.35 µM (active)
same,AC50,[2],23.5 µM (active)
CCn1c(=O)c2c(nc(/C=C/c3ccc(OC)c(OC)c3)n2C)n(CC)c1=O,outcome,[1],inactive
same,outcome,[2],inactive
same,outcome,[6],inactive
same,outcome,[7],inactive
same,outcome,[4],inactive
same,outcome,[5],inactive
CO[C@H]1/C=C/O[C@@]2(C)Oc3c(C)c(O)c4c(O)c(c(/C=N\N5CCN(C6CCCC6)CC5)c(O)c4c3C2=O)NC(=O)/C(C)=C\C=C\[C@H](C)[C@H](O)[C@@H](C)[C@@H](O)[C@@H](C)[C@H](OC(C)=O)[C@@H]1C,AC50,[1],0.105 µM (active)
same,AC50,[2],0.0935 µM (active)
same,AC50,[6],23.5 µM (active)
same,AC50,[3],26.3 µM (active)
same,IC50,[5],20.9 µM (active)
same,inhibition,"[11]; at 0.5 µM, stronger effect = higher value",5.09% (inactive)
same,inhibition,"[11]; measured here: combination with BGB IC20, at 0.005 µM",-7.42%
same,inhibition,"[11]; measured here: combination with BGB IC40, at 0.005 µM",-15%
same,inhibition,"[11]; measured here: combination with BGB IC40, at 0.05 µM",-18.2%
same,inhibition,"[11]; measured here: combination with cisplatin, at 0.5 µM, stronger effect = higher value",-6.85%
same,inhibition,"[11]; measured here: combination with cisplatin, at 5 µM, stronger effect = higher value",15%
same,inhibition,"[12]; BGB combo, at 5 µM",85.6%
same,inhibition,[12]; at 0.5 µM,-11.9% (inactive)
same,inhibition,"[12]; cisplatin combo, at 5 µM",6.46%
same,inhibition,[12]; [23],-21.1%
same,inhibition,[12]; [24],-18.8%
same,inhibition,"[12]; single agent, at 5 µM",-3.56%
same,inhibition,"[13]; BGB IC20 combo, at 0.005 µM",-21.8%
same,inhibition,"[13]; BGB IC40 combo, at 0.005 µM",-25.4%
same,inhibition,"[13]; BGB IC40 combo, at 0.05 µM",-16.4%
same,inhibition,[13]; at 0.5 µM,-17.3% (inactive)
same,inhibition,"[13]; cisplatin combo, at 0.05 µM",-19.6%
same,inhibition,"[13]; cisplatin combo, at 0.5 µM",-17.5%
same,inhibition,"[13]; cisplatin combo, at 5 µM",-18.6%
same,inhibition,"[13]; measured here: 5 uM single agent, at 5 µM",-17.8%
same,inhibition,[14]; at 0.5 µM,16% (inactive)
same,inhibition,"[14]; measured here: with BGB IC20, at 0.5 µM",12.6%
same,inhibition,"[14]; measured here: with BGB IC20, at 5 µM",76.7%
same,inhibition,"[14]; measured here: with cisplatin IC20, at 0.5 µM",35.8%
same,inhibition,"[14]; measured here: with cisplatin IC20, at 5 µM",10.4%
same,inhibition,"[14]; single agent, at 5 µM",35.1%
same,inhibition,[15]; at 0.5 µM,-19% (inactive)
same,inhibition,"[15]; measured here: BGB combination, at 0.5 µM",-15.7%
same,inhibition,"[15]; measured here: BGB combination, at 5 µM",-5.36%
same,inhibition,"[15]; measured here: cisplatin combination, at 0.5 µM",-40.9%
same,inhibition,"[15]; measured here: cisplatin combination, at 5 µM",-22%
same,inhibition,[16]; at 0.5 µM,-28.3% (inactive)
same,inhibition,"[16]; cisplatin combination, at 0.5 µM",-31.9%
same,inhibition,"[16]; cisplatin combination, at 5 µM",-20.9%
same,inhibition,"[16]; measured here: BGB IC40 combination 0.05 uM, at 0.05 µM",-25.7%
same,inhibition,"[16]; single agent, at 5 µM",-12.9%
same,inhibition,[17]; at 0.5 µM,-14.8% (inactive)
same,inhibition,"[17]; cisplatin combo, at 5 µM",15%
same,inhibition,"[17]; measured here: BGB IC40 combination, at 0.05 µM",-18.7%
same,inhibition,"[17]; measured here: combination with cisplatin, at 0.5 µM",-14.5%
same,inhibition,"[17]; single agent, at 5 µM",27.7%
same,inhibition,[18]; at 0.5 µM,4.23% (inactive)
same,inhibition,[18]; [23],23.5%
same,inhibition,[18]; [24],-7.81%
same,inhibition,"[18]; single agent, at 0.05 µM",8.47%
same,inhibition,"[18]; single agent, at 5 µM",73.2%
CN(C1CCc2c(c3ccccc3n2CC(=O)O)C1)S(=O)(=O)c1ccc(F)cc1 (stereo unspecified),outcome,[8],inactive
same,outcome,[7],inactive
same,fold change,[9]; [19],1.07 (inactive)
same,fold change,[9]; [20],0.901
same,cell count,[9]; [21],6410
same,cell count,[9]; [22],5990
CC(=O)C1=C(O)C=C2Oc3c(C(C)=O)c(O)c(C)c(O)c3C2(C)C1=O (stereo unspecified),outcome,[8],inactive
same,outcome,[7],inactive

# From PubChem BioAssay
